High-throughput results deposited in PubChem by several laboratories.
FBA Mtb inh: Mtb FBA enzyme inhibitors, primary screen, biochemical, fluorescence, strain H37Rv; Fructose-bisphosphate aldolase (Mycobacterium tuberculosis (strain ATCC 25618 / H37Rv)), …; purified M. tuberculosis FBA, fluorescence read-out; inhibition, % at 1 µM; actives 2.3% (n = 360,000); AID 588726, 2011; in the data active = inhibition above about 27%;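 also: 0% = vehicle and 100% = reference inhibitor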
Target sequence (P9WQA3 whole entry, looked up): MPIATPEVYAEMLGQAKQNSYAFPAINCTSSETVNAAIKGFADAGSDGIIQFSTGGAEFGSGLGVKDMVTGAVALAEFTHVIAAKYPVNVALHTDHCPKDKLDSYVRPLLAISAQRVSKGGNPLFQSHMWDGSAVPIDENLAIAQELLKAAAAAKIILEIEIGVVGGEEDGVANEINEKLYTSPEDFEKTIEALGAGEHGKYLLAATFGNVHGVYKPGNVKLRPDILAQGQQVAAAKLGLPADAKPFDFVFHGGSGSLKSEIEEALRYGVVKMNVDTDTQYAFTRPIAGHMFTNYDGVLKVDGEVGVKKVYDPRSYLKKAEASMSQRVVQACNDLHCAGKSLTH
FadD28 FP inh: inhibitors of FadD28 bisubstrate probe binding, primary screen, biochemical, fluorescence polarization, single point | Mycobacterium tuberculosis FadD28 fatty-acid-AMP ligase | inhibition, % at 12.5 µM | actives 0.22% (n = 360,000); in the data active = inhibition above about 8.5%, passing the limit was not always enough
Mtb hypoxia inh: PubChem AID 1159583 | M. tuberculosis hypoxia-regulated fluorescent reporter, fluorescence | fluorescence inhibition, % (no concentration beside the values) | actives 0.1% (n = 300,000); in the data active = fluorescence inhibition mostly above about 23%, no sharp cut-off; inactive = mostly below about 17%
Mtb BioA inh: M. tuberculosis BioA enzyme inhibitors, primary screen, biochemical, plate reader, single point, HTS. 7,8-diaminopelargonic acid synthase BioA (Mycobacterium tuberculosis). purified M. tuberculosis BioA enzyme. inhibition, % at 9.99 µM. actives 0.096% (n = 360,000). AID 602481, 2012; in the data active = inhibition above about 40%
GDH-TPI inh: GDH-TPI coupling enzyme inhibitors, primary screen, artefact control for M. tuberculosis FBA inhibitor project, biochemical, absorbance, full deck; GDH-TPI coupled enzyme counterscreen, NADH absorbance; actives 1.2% (n = 360,000); AID 588335, 2011; inhibition, % at 4.8 µM; in the data active = inhibition above about 30%;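 also: 0% = DMSO wells and 100% = wells lacking the enzyme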
Starred values were filed as active, the others as inactive; . = no result shown; + = active, no number. Sampled rows, rich in hits. Any-hit rate of the full collection: about 2.9%.

SMILES	FBA Mtb inh	FadD28 FP inh	Mtb hypoxia inh	Mtb BioA inh	GDH-TPI inh
Cc1cccc(N(Cc2ccccc2)C(=O)CCl)c1	0	0	36*	.	-8
O=[N+]([O-])c1ccc2sc(SCc3nc4ccccn4c3Br)nc2c1	.	.	14	.	.
CCOC(=O)c1[nH]cnc1C(=O)Nc1cccc(OC)c1	3	-3	-9	.	5
N#Cc1ccc(OCC(=O)N2CCN(S(=O)(=O)c3ccc(Cl)s3)CC2)cc1	1	-6	27*	-2	-9
O=C(N/N=C/c1ccc2c(c1)OCO2)c1ccc2c(c1)OCO2	-2	-4	.	0	16
COc1cc2c3c(cccc3c1)C(=O)N(CCN1CCCC1)C2=O	147*	-3	.	0	16
C=CCn1c(-c2ccccc2)nc2nc3ccccc3nc21	126*	-4	21	0	39*
c1ccc(CNc2ccccn2)cc1	3	0	-3	-3	1
CC(=O)NC1(c2nnnn2CCOC(=O)Nc2ccc(Cl)cc2)CCCC1	4	-3	12	.	-2
CCCCOc1ncnc2c1[nH]c1ccc(OCC)cc12	8	-3	0	0	9
CC/C(=N\NC(=O)c1ccccc1Cl)c1c(O)n(C2CCCCC2)c(=O)[nH]c1=O	-3	5	1	1	34*
COc1cc(C=NCc2ccccc2)ccc1O	-2	-1	.	1	42*
COC(=O)C1=C(c2cccc(C#N)c2)CC2CCC1N2C(=O)NCc1cccc2ccccc12 (stereo not given)	.	.	-8	.	.
O=C(NCC(F)(F)F)[C@H]1[C@H](CO)[C@H]2Cn3c(cccc3=O)[C@@H]1N2C(=O)C1CCCC1	.	.	.	-1	.
O=S(c1ccccc1O)S(=O)c1ccccc1O (stereo not given)	2	28*	0	.	-2
O=C(Nn1c(O)c(C=C2N=c3ccccc3=N2)sc1=S)c1ccc(Cl)cc1	-9	48*	5	.	11
Cn1c2ccccc2c(=O)c2cc(C#Cc3ccccn3)ccc21	186*	-4	3	0	26
Cc1ccc(NC(=O)CC2S/C(=N/N=Cc3c[nH]c4ccccc34)NC2=O)cc1 (stereo not given)	.	.	-7	.	.
O=c1oc2c(O)c(O)cc3c(=O)oc4c(O)c(O)cc1c4c23	0	14*	.	5	14
C[C@H](CO)N1C[C@H](C)[C@@H](CN(C)Cc2ccc3c(c2)OCO3)Oc2ccc(NS(=O)(=O)c3cn(C)cn3)cc2CC1=O	.	.	.	1	.
CC(CC(=O)NCCCN1CCOCC1)=NNC(=O)COc1ccc(Cl)cc1	.	.	16	.	.
C[C@H](CO)N1C[C@H](C)[C@H](CN(C)CC2CCOCC2)Oc2ncc(C#CCc3ccccc3)cc2C1=O	.	.	.	1	.
Cc1cc(=O)n2c(ccc3ccccc32)c1C#N	-2	-3	7	1	-7
N=C1C(c2nc3ccccc3[nH]2)=C(O)CN1c1ccc(F)cc1	3	0	6	-1	0
O=C(Cc1ccccn1)N[C@H]1CC[C@H](CCn2cc(-c3cccnc3)nn2)O[C@@H]1CO	.	.	.	3	.
SMILES	FBA Mtb inh	FadD28 FP inh	Mtb hypoxia inh	Mtb BioA inh	GDH-TPI inh
O=C(CC(=O)NC1CCCCC1)N/N=C/c1cccc2ccccc12	1	0	.	0	31*
O=C(C[C@@H]1CC[C@@H](NS(=O)(=O)c2ccc(F)cc2)[C@H](CO)O1)NCc1ccncn1	.	.	.	1	.
Cc1cc(OCc2nn[nH]n2)c2c3c(c(=O)oc2c1)CCC3	+	-5	4	0	-3
C[C@@H]1CN([C@H](C)CO)C(=O)c2cc(NC(=O)C3CCCCC3)ccc2O[C@@H]1CN(C)C(=O)NC1CCCCC1	.	.	.	-1	.
COc1ccc(C(=O)N/N=C/c2ccc(SC)cc2)cc1	-1	0	.	.	46*
CCOc1ncccc1C(=O)OCC(=O)c1ccc[nH]1	0	-4	2	-4	-6
COC(=O)c1ccc([C@@H]2C=C(C(=O)NCc3ccccc3)O[C@H](OCCCCO)C2)cc1	.	.	.	0	.
C[C@H](CO)N1C[C@H](C)[C@H](CN(C)C(=O)NC2CCCCC2)Oc2ncc(/C=C/c3ccccc3)cc2C1=O	.	.	.	0	.
COc1cc(/C=C/c2ccc3cccc(O)c3n2)cc(Br)c1OC	-2	0	9	-1	11
O=S(=O)(Nc1ccc(-c2nc3cccnc3s2)cc1)c1cc(F)ccc1F	+	-4	.	.	30
COCCCn1cnc2c(c1=O)c1nc3ccccc3nc1n2-c1ccccc1	7	-2	-2	0	7
COC(=O)C1=C(c2ccc(OC)c(OC)c2)CC2CCC1N2C(=O)NCc1cc(C)oc1C(F)(F)F (stereo not given)	.	.	1	.	.
Cc1ccc(/C=C2\SC(=S)N(/N=C/c3cc([N+](=O)[O-])ccc3O)C2=O)o1	-22	26*	.	.	24
c1ccc2c(c1)C1=NCCN1c1ccccc1-2	73*	-2	.	.	8
CCOC(=O)COc1ccc2c(c1)C(=O)CC(C)(c1cccnc1)O2 (stereo not given)	59*	-2	5	.	-4
CCOC(=O)c1cn2nc(Oc3cccc(C(F)(F)F)c3)ccc2n1	66*	-1	0	.	5
O=C(NN=Cc1ccc(OC(F)F)cc1)c1cccc(S(=O)(=O)N2CCOCC2)c1	.	.	-5	.	.
O=C(c1cc2c(s1)-c1ccccc1OC2)N1CCN(c2ccccn2)CC1	17	-3	.	0	14
COc1cc(/C=C2/C(=O)NN(c3ccc(Cl)cc3)C2=O)cc(OC)c1O	-6	8.9*	6	3	9
CCCC(=O)Nc1ccc2c(c1)OC[C@@H](C)N(Cc1ccccc1C(=O)O)C[C@@H](C)[C@H](OC)CN(C)C2=O	.	.	.	0	.
O=C(CCN1C(=O)S/C(=C\c2ccc(F)cc2)C1=O)Nc1ccc(O)cc1C(=O)O	0	0	-11	0	43*
CCN(CC)c1ccc(C2=NNC(=O)CC2C)cc1[N+](=O)[O-] (stereo not given)	-6	-2	8	1	31*
